Here are results for seven compounds from PubChem BioAssay (NCATS).

Molecules are shown by their SMILES. Inconclusive results are not listed. A number with no mark means an inactive call. Calls of active or inactive are those of the source. Calls follow the shape of the dose curve; as a rule, active = well fitted curve in the direction sought with a large enough effect; inconclusive = small, poorly fitted or top-dose-only effect, or another doubt; inactive = no such curve, though single readings can be large; an effect the other way counts as inactive or inconclusive.

Assay [1] deals with MCC-13. Briefly: qHTS assay to identify novel small-molecules to repurpose for Merkel cell carcinoma treatment (AID 1296009). Also: nearly all actives have a fitted effect of over 60% in size. The conditions noted are these: MCC and control cell lines, CellTiter-Glo viability, 72 h; series mostly up to 46 µM. In short, it runs like this: (§1)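 72 hr, 37 degree celsius; NPC 8-pt / MIPE 11-pt dose response; compound pinned in DMSO; CellTiter-Glo, 10 min RT, luminescence; normalized to no-cell and DMSO controls.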
On the technique in general: In qHTS, concentration-response curves come from the screen itself.

In assay [2] the test system is MCC-26. The description is as above. Conditions: MCC and control cell lines, CellTiter-Glo viability, 72 h; series mostly up to 46 µM. In short, it runs like this:
as §1
A general note: In ATP-based viability assays light output follows the ATP content of the culture.

The test system of assay [3] is MKL-1. The assay is described as above. Conditions: MCC and control cell lines, CellTiter-Glo viability, 72 h; series mostly up to 46 µM. In short, it runs like this: as §1
The test system of assay [4] is MKL-2. The description is as above. The conditions noted are these: MCC and control cell lines, CellTiter-Glo viability, 72 h; series mostly up to 46 µM. In short, it runs like this:
as §1

For assay [5], the system named is NIH3T3. Described as above. The conditions noted are these: MCC and control cell lines, CellTiter-Glo viability, 72 h; at 44.8 µM (top of the series) unless noted. In short, it runs like this:
as §1

The subject of assay [6] is UISO. Described as above. The conditions noted are these: MCC and control cell lines, CellTiter-Glo viability, 72 h; series mostly up to 46 µM. In short, it runs like this: as §1
The subject of assay [7] is WaGa. Described as above. Conditions: MCC and control cell lines, CellTiter-Glo viability, 72 h; series mostly up to 46 µM. In a few lines:
as §1

In assay [8] the test system is C33A. Kind of assay: Primary qHTS to identify gynecologic anti-cancer compounds using libraries of approved drugs and bioactive compounds (AID 1345084). Also: nearly all actives have a fitted effect of over 55% in size. The conditions noted are these: Gynecologic cancer cell panel viability, ATPlite luminescence, 48 h; series mostly up to 57.5 µM. In a few lines:
(§2)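 Cytotoxicity screen measuring ATP content by luciferase luminescence. Each compound is applied at five concentrations for 48 h at 37 C with 5% CO2.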

Assay [9] relates to CAOV3. Described as above. The conditions noted are these: Gynecologic cancer cell panel viability, ATPlite luminescence, 48 h; series mostly up to 57.5 µM. In a few lines: as §2
The subject of assay [10] is CASKI. The assay is described as above. Conditions: Gynecologic cancer cell panel viability, ATPlite luminescence, 48 h; series mostly up to 57.5 µM. In a few lines: as §2
In assay [11] the test system is Es-2. The description is as above. The conditions noted are these: Gynecologic cancer cell panel viability, ATPlite luminescence, 48 h; series mostly up to 57.5 µM. In short, it runs like this:
as §2

Assay [12] relates to HeLa. The assay is described as above. The conditions noted are these: Gynecologic cancer cell panel viability, ATPlite luminescence, 48 h; series mostly up to 57.5 µM. In a few lines: as §2
Assay [13] concerns Hek293T. The description is as above. Conditions: Gynecologic cancer cell panel viability, ATPlite luminescence, 48 h, control line for the selectivity index; series mostly up to 57.5 µM. In short, it runs like this:
as §2

Assay [14] has as its system JEG-3. The description is as above. The conditions noted are these: Gynecologic cancer cell panel viability, ATPlite luminescence, 48 h; series mostly up to 57.5 µM. In short, it runs like this: as §2
For assay [15], the system named is OV90. Described as above. The conditions noted are these: Gynecologic cancer cell panel viability, ATPlite luminescence, 48 h; series mostly up to 57.5 µM. In short, it runs like this: as §2
In assay [16] the test system is PA-1. The description is as above. The conditions noted are these: Gynecologic cancer cell panel viability, ATPlite luminescence, 48 h; series mostly up to 57.5 µM. In a few lines: as §2
The subject of assay [17] is SKOV3. The assay is described as above. Conditions: Gynecologic cancer cell panel viability, ATPlite luminescence, 48 h; series mostly up to 57.5 µM. In short, it runs like this: as §2
For assay [18], the system named is Tov-21-G. Described as above. The conditions noted are these: Gynecologic cancer cell panel viability, ATPlite luminescence, 48 h; series mostly up to 57.5 µM. In short, it runs like this: as §2
The subject of assay [19] is Tov112D. The description is as above. The conditions noted are these: Gynecologic cancer cell panel viability, ATPlite luminescence, 48 h; series mostly up to 57.5 µM. In short, it runs like this:
as §2

Assay [20] in a line: Drug repurposing screens with cells derived from glioblastoma tumor samples (AID 1345199). Also: nearly all actives have a fitted effect of over 40% in size. Also: potency is read from the fitted curve at half-maximal effect. Conditions: GBM patient neurospheres viability, ATP luminescence, 48 h. In a few lines: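 Four patient lines of CD133+ GBM neurospheres were screened at several concentrations; hits were retested in those lines plus three slower-growing GBM lines, using 48-hour treatment and ATP-based viability.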

Where [21] appears, read: at 45.9 µM (top of the series), tumour line B.
Where [22] appears, read: at 45.9 µM (top of the series), tumour line D.
% is scaled to controls: 0 for no effect and ±100 for the full control effect.

In the case of `CCC1(c2ccccc2)C(=O)N(COC)C(=O)N(COC)C1=O`, the outcome in assay [1], in assay [5], in assay [9], in [10], in [13] and in assay [14] was inactive. For the same compound, the outcome in [17] was inactive. Moreover, the Potency result in assay [2], in assay [3], in [4], in assay [6], in assay [7] and in assay [8] was “inactive” each time. Besides, the Potency entry in assay [11], in [12], in assay [15], in [16], in assay [18] and in [19] was “inactive” in each case. The activity, negative = cell killing was -7.62% in assay [20] (setting [21]); 2.45% in [20] (setting [22]); -19.3% in [20] (at 46 µM (top of the series), tumour line A).

With `CC(C)(C)NCC(O)c1cc(Cl)c(N)c(C(F)(F)F)c1` (centres undefined), the result in assay [1], in [5], in assay [9], in assay [10], in assay [13] and in assay [14] was inactive. Further, the compound was classed as inactive in assay [17]. For the same compound, the Potency result in assay [2], in assay [3], in [4], in assay [6], in [7] and in assay [8] was “inactive” throughout. For the same compound, the Potency entry in assay [11], in assay [12], in assay [15], in assay [16], in assay [18] and in assay [19] was “inactive” in each case. Besides, the activity, negative = cell killing in assay [20] (setting [21]) is -7.42%; in [20] (setting [22]) it was -9.1%.

`ClCCN1CCCC1`: the compound was called inactive in assay [1], in [5], in assay [9], in assay [10], in [13] and in [14]. Moreover, the compound was called inactive in [17]. The Potency entry in assay [2], in assay [3], in assay [4], in [6], in assay [7] and in assay [8] was “inactive” throughout. Further, the Potency entry in assay [11], in [12], in assay [15], in assay [16], in assay [18] and in [19] was “inactive” throughout.

As to `C[C@H]1[C@@H]2Cc3ccc(O)cc3[C@@]1(C)CCN2C`, the compound was classed as inactive in assay [1], in [9], in assay [10], in assay [13], in assay [14] and in assay [17]. The Potency result in assay [2], in assay [3], in assay [4], in assay [6], in assay [7] and in assay [8] was “inactive” in each case. Besides, the Potency entry in [11], in assay [12], in assay [16], in assay [18] and in [19] was “inactive” each time. Further, the outcome in [5] is “inactive [at 231 µM]”. The activity, negative = cell killing in assay [20] (at 231 µM (top of the series), tumour line B) is -0.237%; in assay [20] (at 231 µM (top of the series), tumour line D), -19.7%. Further, in [20] (tumour line A), the Potency is 112 µM (active).

With `CCCOC(=O)c1cncn1C(C)c1ccccc1` (centres undefined), the outcome in assay [1], in assay [9], in assay [10], in assay [13], in [14] and in [17] was inactive. Besides, the Potency result in [2], in assay [3], in assay [4], in [6], in assay [7] and in assay [8] was “inactive” in each case. In addition, the Potency entry in assay [11], in assay [12], in assay [15], in [16], in assay [18] and in [19] was “inactive” throughout.

With `CCC(C)C(C)(COC(N)=O)COC(N)=O` (centres undefined), the outcome in [1], in assay [5], in assay [9], in assay [10], in assay [13] and in assay [14] was inactive. Besides, the compound was classed as inactive in [17]. Also, the Potency result in [2], in assay [3], in assay [4], in assay [6], in assay [7] and in [8] was “inactive” each time. Besides, the Potency result in assay [11], in [12], in [15], in [16], in assay [18] and in assay [19] was “inactive” each time.

Turning to `Clc1ccccc1N1CCNCC1`, the result in assay [1], in [5], in [9], in assay [10], in [13] and in assay [14] was inactive. The compound was called inactive in assay [17]. The Potency result in assay [2], in assay [3], in assay [4], in [6], in [7] and in assay [8] was “inactive” throughout. Further, the Potency entry in assay [11], in assay [12], in assay [15], in [16], in assay [18] and in assay [19] was “inactive” throughout.
